The text below walks through data of PubChem BioAssay.

SMILES strings stand for the structures. For some assays here: Entries with a potency or affinity are not part of this list. The source made the active and inactive calls.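 Rule for the calls, unless noted: active = earlier screen potentiator hit that boosts the TRPC4 ion channel at some dose, with a dose response; inactive = no potentiation, no dose response, or not a prior hit.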

The inhibition is the change of the read-out against control, counted positive when it falls.

The test system of assay [1] is TRPC4 beta (transient receptor potential cation channel C4), mouse. The assay can be described thus: activators of mouse TRPC4 channel, confirmation, cell-based, Fluo4 calcium, HEK293 TRPC4beta/mu-opioid, duplicates, 10 µM (AID 2426;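 active = fluorescence ratio normalized to control raised more than 50% in primary screen plus both repeat runs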;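 for activation: percent rise of integrated ratio over buffer wells lacking compound which define 0%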). Particulars: Fluo4 calcium fluorescence, at 10 µM; hits give high values.
Assay [2] concerns transient receptor potential cation channel C4 beta (TRPC4), mouse. The assay can be described thus: activators of mouse TRPC4 channel, confirmation, cell-based, second round, Fluo4, HEK293 TRPC4beta/mu-opioid, 1 µM (AID 2461;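 active = primary screen active and over 50% activation in each of two duplicate runs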). The settings on record: Fluo4 calcium fluorescence, at 1 µM; hits give high values.
For assay [3], the system named is TRPC4 (transient receptor potential cation channel C4 beta), mouse. The assay is described as follows: positive allosteric modulators of mouse TRPC4, confirmation, cell-based, second round, Fluo-4, HEK293 TRPC4beta/mu-opioid, 1 µM (AID 2554;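 active = primary screen hit whose fluorescence ratio, in both repeats, exceeds the weak agonist control mean by 3 SD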). The settings on record: DAMGO EC20, Fluo-4 calcium flux, at 1 µM; hits give high values.
Assay [4] concerns TRPC4 beta (transient receptor potential cation channel C4), mouse. The assay is described as follows: positive allosteric modulators of mouse TRPC4, confirmation, cell-based, Fluo-4, HEK293 TRPC4beta/mu-opioid (AID 2555;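 active = primary screen hit whose calcium fluorescence ratio, in both repeats, exceeds the weak agonist control mean by 3 SD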). The settings on record: DAMGO EC20, Fluo-4 calcium flux, at 10 µM; hits give high values. (In general: Calcium flux is commonly read through the fluorescence of an indicator in the cells.)

The target of assay [5] is Short transient receptor potential channel 4 (Mus musculus) (UniProt Q9QUQ5). The assay can be described thus: inhibitors of mouse TRPC4 channel, confirmation, cell-based, Fluo4, HEK293 TRPC4beta/mu-opioid (AID 2636;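 active = calcium signal cut by more than 3 SD below the full-agonist control yet still positive, in both repeats and the earlier primary screen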). The settings on record: DAMGO, Fluo4 calcium flux, at 10 µM; hits give high values.
Sequence of Short transient receptor potential channel 4 (Mus musculus) (Q9QUQ5 whole entry, looked up): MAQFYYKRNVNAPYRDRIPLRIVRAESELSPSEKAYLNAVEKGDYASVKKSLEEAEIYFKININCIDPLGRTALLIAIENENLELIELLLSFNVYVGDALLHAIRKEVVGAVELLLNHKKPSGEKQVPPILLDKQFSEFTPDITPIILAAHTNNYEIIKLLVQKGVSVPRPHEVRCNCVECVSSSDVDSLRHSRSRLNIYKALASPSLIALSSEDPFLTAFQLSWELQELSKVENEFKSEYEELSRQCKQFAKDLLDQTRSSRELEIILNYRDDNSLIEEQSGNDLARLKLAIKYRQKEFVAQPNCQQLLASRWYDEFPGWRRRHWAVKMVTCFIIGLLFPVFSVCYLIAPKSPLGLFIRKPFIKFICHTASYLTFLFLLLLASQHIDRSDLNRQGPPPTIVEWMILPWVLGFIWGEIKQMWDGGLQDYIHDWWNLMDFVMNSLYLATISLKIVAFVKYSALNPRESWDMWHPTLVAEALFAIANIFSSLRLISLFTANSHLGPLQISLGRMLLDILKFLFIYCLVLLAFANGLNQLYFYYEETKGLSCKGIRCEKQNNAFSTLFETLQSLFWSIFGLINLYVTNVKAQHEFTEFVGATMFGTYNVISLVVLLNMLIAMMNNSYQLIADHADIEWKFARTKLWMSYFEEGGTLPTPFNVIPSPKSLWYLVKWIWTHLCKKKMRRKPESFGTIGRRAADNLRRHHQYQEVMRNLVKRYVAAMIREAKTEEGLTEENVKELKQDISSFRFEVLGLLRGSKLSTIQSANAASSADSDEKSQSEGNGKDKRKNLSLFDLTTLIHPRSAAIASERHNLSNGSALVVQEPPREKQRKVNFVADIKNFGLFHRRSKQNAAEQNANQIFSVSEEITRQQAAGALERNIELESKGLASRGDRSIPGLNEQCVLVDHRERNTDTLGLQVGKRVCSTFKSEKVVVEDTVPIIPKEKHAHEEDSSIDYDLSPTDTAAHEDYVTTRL
Assay [6] has the same target. The assay is described as follows: inhibitors of mouse TRPC4 channel, confirmation, cell-based, second round, Fluo4, HEK293 TRPC4beta/mu-opioid, 1 µM (AID 2637;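 active = calcium signal ratio cut to more than 3 SD under the fully stimulated control mean yet still positive, in both repeats and the primary screen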;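 for inhibition: percent of integrated ratio relative to wells lacking test compound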). The settings on record: Fluo4 calcium flux, DAMGO, at 1 µM; hits give high values.
The target is the same in assay [7]. The assay is described as follows: mouse TRPC4 channel activators, dose response, cell-based, HEK293 TRPC4/mu-opioid, Fluo-4 calcium (AID 434937;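 active = primary screen activator hit with a dose response curve and TRPC4 channel activation at any tested dose; inactive = no activation, no dose response, or not a primary hit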).
Assay [8] has the same target. The assay is described as follows: TRPC4 positive allosteric modulators, dose response, cell-based, HEK293 TRPC4/mu-opioid, Fluo-4 calcium, EC20 DAMGO (AID 434941).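 Note: calcium entry triggered by an EC20 dose of DAMGO at the co-expressed mu-opioid receptor.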
The target in assay [9] is Short transient receptor potential channel 6 (Mus musculus) (UniProt Q61143). The assay can be described thus: inhibition of mouse TRPC6 channel, confirmation, selectivity assay for TRPC4 inhibitor project, cell-based, HEK293, membrane potential dye, duplicate (AID 434948;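 active = active in primary screen and both duplicates, each dropping signal beyond three positive-control SD with fluorescence still positive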). The settings on record: HEK293 TRPC6, membrane potential dye fluorescence, at 10 µM, stimulated with maximal-effect acetylcholine; hits give high values.
Sequence of Short transient receptor potential channel 6 (Mus musculus) (Q61143 whole entry, looked up): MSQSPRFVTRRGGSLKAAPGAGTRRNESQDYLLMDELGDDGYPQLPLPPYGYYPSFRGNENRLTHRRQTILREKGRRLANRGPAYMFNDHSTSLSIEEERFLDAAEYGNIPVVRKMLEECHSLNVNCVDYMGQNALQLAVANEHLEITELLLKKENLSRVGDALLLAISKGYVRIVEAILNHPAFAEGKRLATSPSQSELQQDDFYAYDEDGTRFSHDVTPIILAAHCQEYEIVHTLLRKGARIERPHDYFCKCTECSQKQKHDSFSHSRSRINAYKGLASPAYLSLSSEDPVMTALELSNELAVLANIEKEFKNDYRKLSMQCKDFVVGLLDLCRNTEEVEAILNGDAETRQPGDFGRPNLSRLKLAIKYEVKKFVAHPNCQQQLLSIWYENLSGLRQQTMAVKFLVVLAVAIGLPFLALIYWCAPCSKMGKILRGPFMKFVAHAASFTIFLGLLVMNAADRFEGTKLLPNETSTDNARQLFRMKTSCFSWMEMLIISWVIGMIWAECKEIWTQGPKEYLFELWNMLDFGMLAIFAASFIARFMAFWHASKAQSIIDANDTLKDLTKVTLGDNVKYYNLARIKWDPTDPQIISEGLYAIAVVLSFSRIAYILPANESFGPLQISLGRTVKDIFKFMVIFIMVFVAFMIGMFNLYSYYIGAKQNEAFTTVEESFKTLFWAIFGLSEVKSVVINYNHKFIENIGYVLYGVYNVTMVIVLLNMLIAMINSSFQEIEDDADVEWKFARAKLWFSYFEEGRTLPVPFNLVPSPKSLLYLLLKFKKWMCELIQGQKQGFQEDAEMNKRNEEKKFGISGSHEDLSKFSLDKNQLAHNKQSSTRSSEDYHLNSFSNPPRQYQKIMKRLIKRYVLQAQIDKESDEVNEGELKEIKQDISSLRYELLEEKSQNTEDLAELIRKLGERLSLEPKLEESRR

The target is the same in assay [10]. The assay is described as follows: activation of mouse TRPC6 channel, confirmation, selectivity assay for TRPC4 activator project, cell-based, HEK293, membrane potential dye, duplicate (AID 434950;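 active = membrane potential signal rise above negative control mean plus 3 SD in both duplicates, also active in the earlier TRPC4 screen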). The settings on record: HEK293 TRPC6, membrane potential fluorescence, at 10 µM; hits give high values.
For assay [11] the target is unchanged. The assay is described as follows: TRPC6 potentiation by TRPC4 potentiator hits, confirmation, selectivity assay for TRPC4 potentiator project, HEK293 cells, membrane potential dye, duplicate (AID 434952;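 active = compound raising the membrane signal above positive-control mean plus 3 SD in both repeats, and a primary screen hit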). The settings on record: HEK293 TRPC6, membrane potential dye fluorescence, at 10 µM, maximal acetylcholine added after compound; hits give high values.
Assay [12] has as its target Short transient receptor potential channel 4 (Mus musculus) (UniProt Q9QUQ5). The assay can be described thus: calcium flux activators in TRPC4/5HT1a cells, counter-screen for TRPC4 activator project, cell-based, second counter screen, HEK293 TRPC4/5HT1a, Fluo-4 (AID 434977;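 active = calcium signal rise above buffer-control mean plus 5 SD in both duplicates, and also a hit in the primary screen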;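 for activation: plate controls were assay buffer for no effect and maximal serotonin response for full effect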). The settings on record: Fluo-4 calcium flux, at 10 µM; hits give high values.
Assay [13] is described as follows: calcium flux inhibitors in TRPC4/5HT1a cells, confirmation, counter-screen for TRPC4 inhibitor project, cell-based, second counter screen, HEK293 TRPC4/5HT1a, Fluo-4 (AID 434978;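 active = primary screen active whose calcium signal fell more than 3 SD beyond the full-serotonin control mean in both duplicate plates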;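 for outcome: serotonin given first at submaximal then at maximal dose after compound preincubation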). The settings on record: Fluo-4 calcium flux, at 10 µM, serotonin added to trigger calcium flux; hits give high values.
The test system of assay [14] is TRPC4 (mouse), co-expressed with 5HT1a in HEK293. The assay is described as follows: calcium flux potentiators in TRPC4/5HT1a cells, confirmation, counter-screen for TRPC4 potentiator project, cell-based, second counter screen, HEK293 TRPC4/5HT1a, Fluo-4 (AID 434979;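 active = signal rise over 3 SD above mean of control wells given weak agonist, in both repeats and first screen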). The settings on record: Fluo-4 calcium flux, at 10 µM, serotonin added at its EC20 dose; hits give high values.

Assay [15] is described as follows: calcium flux activation in mu-opioid HEK293 cells, confirmation, counter-screen for TRPC4 activator project, cell-based, HEK293 mu-opioid receptor line (AID 449723;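 active = hit in primary screen, with calcium signal over 5 SD above buffer well mean in both duplicates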;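 note: counter screen cells carry the mu-opioid receptor alone and lack TRPC4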). Particulars: Fluo-4 calcium fluorescence, at 10 µM; hits give high values.
Assay [16] is described as follows: calcium flux enhancement in mu-opioid HEK293 cells, confirmation, counter-screen for TRPC4 allosteric potentiator project, cell-based, HEK293 mu-opioid receptor line (AID 449724;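 active = calcium signal rise more than 3 SD above the low-dose agonist control mean, in both duplicate plates and the primary screen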;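 note: HEK293 cells carrying mu-opioid receptor only with no TRPC4 channel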). Particulars: Fluo-4 calcium flux, at 10 µM, compound added before EC20 DAMGO stimulus; hits give high values.

For the compound `CCOC(=O)C1(CCOc2ccccc2)CCN(Cc2cccs2)CC1`, the outcome in assay [1], in [2], in assay [3], in assay [4], in assay [6] and in assay [7] was inactive. The outcome in assay [8], in assay [9], in assay [10], in assay [11], in assay [12] and in assay [13] was inactive. Further, the result in [14], in [15] and in assay [16] was inactive. Besides, in assay [5], the inhibition was 80% (active).
On to `O=[N+]([O-])c1ccc(O)c(C2=NNC(c3ccccc3F)C2)c1` (stereo not drawn), for which the activation in assay [1] is 87% (active); in assay [12] it was 8.52% (active); in assay [15] it was 20.8% (active). For the same compound, the result in [2], in [3], in assay [4], in assay [6], in [7] and in assay [8] was inactive. The result in assay [10], in assay [11], in [13], in assay [14] and in assay [16] was inactive. The inhibition in assay [5] is 55% (active); in assay [9], 50% (active).
Take `Clc1cccc(C[n+]2cc(-c3ccccc3)n3c2CCC3)c1`: the result in assay [1], in [2], in [3], in assay [4], in assay [7] and in [8] was inactive. In addition, the compound was called inactive in assay [9], in assay [10], in [11], in [12], in assay [14] and in [15]. Besides, the outcome in [16] was inactive. Moreover, the results for the inhibition in [5], in assay [6] and in assay [13] were 95% (active), 51% (active) and 15.5% (active), respectively.
Consider `NC(=O)c1nsc(C(=O)N(Cc2ccco2)C(C(=O)NCc2ccc(F)cc2)c2ccc(O)cc2)c1N` (stereo not drawn), for which the outcome in [1], in [2], in assay [3], in assay [4], in assay [7] and in [8] was inactive. Also, the outcome in assay [9], in [10], in assay [11], in [12], in assay [14] and in [15] was inactive. The outcome in assay [16] was inactive. The inhibition in assay [5] is 84% (active); in assay [6], 55% (active); in assay [13] it was 25.1% (active).
For `CCn1cc(CN2CCCC(CO)(Cc3cccc(Cl)c3)C2)cn1` (stereo not drawn), the result in assay [1], in assay [2], in assay [3], in assay [4], in assay [6] and in assay [7] was inactive. The outcome in [8], in [9], in assay [10], in [11], in [12] and in assay [14] was inactive. The outcome in assay [15] and in assay [16] was inactive. The inhibition in [5] was 94% (active); in assay [13] it was 38.8% (active).
Regarding `N#Cc1c(N)sc2c1CCCCCC2`, the outcome in assay [1], in [2], in assay [3], in assay [4], in assay [7] and in assay [8] was inactive. For the same compound, the compound was called inactive in assay [9], in [10], in [11], in assay [12], in [14] and in assay [15]. For the same compound, the outcome in [16] was inactive. Further, the inhibition in [5] is 94% (active); in [6], 44% (active); in assay [13], 32.3% (active).
As for `Cc1nn(C)c(C)c1Sc1ccc(Br)cc1`, the result in assay [1], in [2], in [3], in [4], in [6] and in assay [7] was inactive. Further, the outcome in [8], in assay [9], in [10], in assay [11], in [12] and in assay [14] was inactive. The outcome in assay [15] and in assay [16] was inactive. In addition, the inhibition in [5] was 82% (active); in assay [13], 24.8% (active).
As for `CCC(C)NCCOCCOc1ccccc1-c1ccccc1` (stereo not drawn), the outcome in [1], in assay [2], in assay [3], in [4], in [6] and in [7] was inactive. Further, the result in assay [8], in assay [9], in assay [10], in assay [11], in assay [12] and in assay [14] was inactive. Also, the result in [15] and in assay [16] was inactive. Further, the inhibition in assay [5] is 77% (active); in assay [13], 36.9% (active).
